# Data from PubChem BioAssay (NCI).
# About 83,000 compounds went through this panel and 20% of them were active in at least one assay; those are over-represented in the sample as a whole.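 Growth was measured after 48 h exposure to one concentration of compound in 96-well plates. Values under 10 count as active.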 Active and inactive are the calls of the source.
# Test system: NCI-H226 lung
# Assay: NCI-60 one-dose screen, 48 h (100 = growth as untreated, 0 = no growth, -100 = all killed)
# Settings: 10 µM unless noted
# Protocol: Growth inhibition of the NCI-H226 human Non-Small Cell Lung tumor cell line is measured as a screen for anti-cancer activity. Cells are grown in 96 well plates and exposed to the test compound for 48 hours. Compounds are tested at a single concentration, which is 10^-5 M for most compounds. The reported endpoint is percent growth (GI% or GIPRCNT), where numbers from 0 - 100% represent growth inhibition, and numbers from -100% - 0 represent cell death. For example, a value of 40 represents 60% growth inhibition. A value of 0 means no net growth occurred over the course of the experiment. A value of -40 indicates 40% of cells at the beginning of the experiment died by the end of the experiment. A value of -100 means all cells are dead at the end of the experiment.
# NCI-60 Human Tumor Cell Lines Screen was performed using the standard one-dose NCI protocol, which is described in more detail at https://dtp.cancer.gov/discovery_development/nci-60/default.htm.
# Compounds with GIPRCNT values below 10 were considered active. Activity score was based on GIPRCNT using the following formula: […]
# Score is 0 for GIPRCNT values of 100 or above, 50 for GIPRCNT values of 0, and 100 for GIPRCNT values of -100.
row,SMILES,growth
1,CSC1=C(N)C(=O)c2[nH]cc(CO)c2C1=N,-65.3% (active)
2,Cc1ccc(F)c(NC(=O)Nc2ccc(-c3cccc4[nH]nc(N)c34)cc2)c1,57.6% (inactive)
3,O=C(Cn1cncn1)Nc1ccc(-c2nc3ccccc3s2)cc1,75% (inactive)
4,CC(=O)c1cnc2ccc(-c3cc(Cl)c(O)c(Cl)c3)nc2c1NC1CCC(CN(C)C)CC1 (stereo not given),-16.3% [2.5 µM] (active)
5,COc1cc2c(c(OC)c1)C1c3ccccc3NC(=O)N1CC2 (stereo not given),51.5% (inactive)
6,C#Cc1cccc(Nc2ncnc3cc4c(cc23)OCCOCCOCCO4)c1,71.3% (inactive)
7,CCCCCCCC(=O)SCC/C=C/[C@@H]1CC(=O)NCc2nc(co2)C2=N[C@@](C)(CS2)C(=O)N[C@@H](C(C)C)C(=O)O1,-10.4% (active)
8,Cc1c(Cn2c(C)nc3c(C(=O)O)cc(N4CCOCC4)cc32)cccc1C(F)(F)F,114% (inactive)
9,COc1cc2c(cc1OCCCCCN1CCN(c3ncnc4ccccc34)CC1)N=CC1CCCN1C2=O (stereo not given),-58.2% (active)
10,N#CC[C@H](C1CCCC1)n1cc(-c2ncnc3[nH]ccc23)cn1,33.7% (inactive)
11,CC[C@@H]1C(=O)N(C)c2cnc(Nc3ccc(C(=O)NC4CCN(C)CC4)cc3OC)nc2N1C1CCCC1,52.6% (inactive)
12,NC1=Nc2ccccc2N(O)N1,98.2% (inactive)
13,C=CCn1c(=O)c2cnc(Nc3ccc(N4CCN(C)CC4)cc3)nc2n1-c1cccc(C(C)(C)O)n1,40% (inactive)
14,CNC(=O)c1ccc(Nc2ncc(C(F)(F)F)c(NCc3nccnc3N(C)S(C)(=O)=O)n2)cc1,2.77% (active)
15,COCc1c(-c2ccc(NC(=O)Nc3cc(C(F)(F)F)ccc3F)c(F)c2)c2c(N)ncnn2c1CN1CCOCC1,-7.25% (active)
16,C=C1C(=O)O[C@H]2[C@H]1CC/C(C=Nc1c(N)cc(C(F)(F)F)cc1C(F)(F)F)=C\CC[C@@]1(C)O[C@@H]21,-53.1% (active)
17,CN1CCN(CC(=O)Nc2ccc(-c3nc4ccccc4s3)cc2)CC1,96.2% (inactive)
18,NC(=O)Nc1cc(-c2cccc(F)c2)sc1C(=O)N[C@H]1CCCNC1,6.7% (active)
19,O=C1C=CC2(NN=C(c3ccccc3)N2c2cccc(Cl)c2)c2cccc(O)c21 (stereo not given),85.6% (inactive)
20,C[C@@]1(C(=O)Nc2ccc(F)nc2)CCCN1c1nc(Nc2cc(C3CC3)[nH]n2)c2cccn2n1,30.1% (inactive)

row,SMILES,growth
1,COc1ccc2c(CCCC(c3ccccc3)c3ccccc3)c3[n+](cc2c1OC)CCc1cc2c(cc1-3)OCO2,2.75% (active)
2,C=CC(=O)Nc1cc2c(Nc3ccc(F)c(Cl)c3)ncnc2cc1C#CC(C)(C)N1CCN(C)CC1,-97.4% (active)
3,C=CCCCOC1[C@H](OCc2ccccc2)C(OCc2ccccc2)C(OC)O[C@@H]1CNC(=O)c1cccc(I)c1 (stereo not given in full),66.5% (inactive)
4,O=C(Cc1ccc(-c2ccc(OCCN3CCOCC3)cc2)cn1)NCc1ccccc1,48.8% (inactive)
5,NC1=Nc2cc(OCCCN3Cc4ccccc4C3)c(OCC3CC3)cc2C12CCCC2,80.7% (inactive)
6,CCc1cc2c(c3ccc(C(=O)CBr)cc13)CCCC2,92.2% (inactive)
7,Cn1cc(-c2[nH]c3cc(NC(=O)[C@H](N)C4CCCCC4)cc4c3c2C=NNC4=O)cn1,26.1% (inactive)
8,Cc1cc2c(-c3nc4ccccn4c3NC3CCCCC3)c(O)c(O)cc2c(O)c1-c1c(C)cc2c(-c3nc4ccccn4c3NC3CCCCC3)c(O)c(O)cc2c1O,53.6% (inactive)
9,Cc1ccsc1C(NC(=O)c1ccccc1)c1cc(Cl)c2cccnc2c1O (stereo not given),38.5% (inactive)
10,O=C(NCCO)Nc1ccc(-c2nc(N3CCOCC3)c3cccn3n2)cc1,6.97% (active)
11,CN1CCN(c2nc(NCCNc3ccnc4cc(Cl)ccc34)c3ccccc3n2)CC1,62% (inactive)
12,CC(=O)CC1CCCC1c1ccc2ccccc2c1 (stereo not given),95.2% (inactive)
13,CCOC(=O)C1=C(C)N=C2Sc3cccc(OC)c3N2[C@H]1c1ccccn1,84.9% (inactive)
14,CCOC(=O)c1sc(NC(=O)COc2ccc(/C=C3\Cc4ccc(Cl)cc4C3=O)cc2)nc1C,97.1% (inactive)
15,COc1ccc(-c2cc3c(oc2=O)-c2ccccc2OC3OC(C)=O)cc1 (stereo not given),94.3% (inactive)
16,Cc1nc(NC(=O)N2CCC[C@H]2C(N)=O)sc1-c1ccnc(C(C)(C)C(F)(F)F)c1,71% (inactive)
17,Cc1c(CN2CCN(C(=O)[C@H](C)O)CC2)sc2c(N3CCOCC3)nc(-c3cnc(N)nc3)nc12,-4.64% (active)
18,CC(C)(C)c1cnc(CSc2cnc(NC(=O)C3CCNCC3)s2)o1,3.09% (active)
19,CNC(=O)c1cc(Oc2cccc3nc(Nc4ccc(Cl)c(F)c4)ccc23)ccn1,43.4% (inactive)
20,CN(C)CCn1c(=O)c2c3cc4c(cc3n(CCN(C)C)c2c2ccc(Cl)cc21)OCO4,55% (inactive)
